Measured values reported in PubChem BioAssay (EPA / NIEHS).
Inconclusive results are not listed. Activity calls are given as the source filed them. Rule for the calls: active = hit-call score of the fitted dose curve at least 0.9, where 1 is the maximum; inconclusive = response in the unintended direction; inactive = score below 0.9.

Each compound was assayed against D(1A) dopamine receptor (Homo sapiens) (UniProt P21728) (assay: NVS_GPCR_hDRD1: NovaScreen (NVS) G Protein-Coupled Receptor Assay for human Dopamine Receptor D1 (DRD1) (AID 2283269)).
Method in brief: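 HEK293-derived receptor preparation; radioligand competitive displacement; 1 h; filtration + scintillation counting. DMSO = negative control/baseline. Primary: 25 uM, duplicate; secondary: concentration–response for actives.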

Chain of D(1A) dopamine receptor (Homo sapiens) (P21728 whole entry, looked up): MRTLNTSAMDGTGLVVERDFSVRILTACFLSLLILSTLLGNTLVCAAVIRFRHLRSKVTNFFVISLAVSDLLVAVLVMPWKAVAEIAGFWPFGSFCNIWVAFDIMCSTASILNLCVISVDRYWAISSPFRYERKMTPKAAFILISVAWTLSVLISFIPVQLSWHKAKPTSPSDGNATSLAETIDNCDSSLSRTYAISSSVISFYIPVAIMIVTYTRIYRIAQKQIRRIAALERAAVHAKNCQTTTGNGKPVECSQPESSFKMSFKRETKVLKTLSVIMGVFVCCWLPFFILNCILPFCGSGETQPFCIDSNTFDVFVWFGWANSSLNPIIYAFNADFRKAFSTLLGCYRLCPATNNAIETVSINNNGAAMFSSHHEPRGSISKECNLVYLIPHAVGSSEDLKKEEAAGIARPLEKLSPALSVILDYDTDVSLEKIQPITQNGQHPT

SMILES | outcome | AC50
CSC(C)(C)C=NO | inactive | 
CCOP(=S)(Oc1ccc([N+](=O)[O-])cc1)c1ccccc1 (stereo unspecified) | inactive | 
Nc1ccc([N+](=O)[O-])cc1Cl | inactive | 
Oc1ccccc1Br | inactive | 
CC(C)Nc1ccc(Nc2ccccc2)cc1 |  | 25 µM (active)
N#Cc1c(-c2ccc(Cl)cc2)[nH]c(C(F)(F)F)c1Br | inactive | 
O=c1ssc(Cl)c1Cl |  | 1.21 µM (active)
COP(N)(=S)OC | inactive | 

Each compound was assayed against Muscarinic acetylcholine receptor M2 (Homo sapiens) (UniProt P08172) (assay: NVS_GPCR_hM2: NovaScreen (NVS) G Protein-Coupled Receptor Assay for human Muscarinic, M2 Receptor (AID 2283273)).
Method in brief: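 Filter-based radiodetection read bound radioligand 1 h after dosing CHO-derived membrane protein. Single-concentration duplicates (25 uM) first, then concentration-response for actives; signal loss versus DMSO scored.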

Chain of Muscarinic acetylcholine receptor M2 (Homo sapiens) (P08172 whole entry, looked up): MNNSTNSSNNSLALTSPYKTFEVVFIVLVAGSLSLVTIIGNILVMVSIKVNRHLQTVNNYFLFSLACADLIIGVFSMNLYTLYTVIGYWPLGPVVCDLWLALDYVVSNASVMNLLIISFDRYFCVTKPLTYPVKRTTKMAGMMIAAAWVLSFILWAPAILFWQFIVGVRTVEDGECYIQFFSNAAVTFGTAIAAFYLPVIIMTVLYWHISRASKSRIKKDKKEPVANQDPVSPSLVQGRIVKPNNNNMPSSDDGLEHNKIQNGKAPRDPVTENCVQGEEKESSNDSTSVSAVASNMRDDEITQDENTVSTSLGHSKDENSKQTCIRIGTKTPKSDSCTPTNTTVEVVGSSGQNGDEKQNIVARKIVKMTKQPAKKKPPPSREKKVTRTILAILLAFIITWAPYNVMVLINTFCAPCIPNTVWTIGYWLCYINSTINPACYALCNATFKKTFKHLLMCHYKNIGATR

SMILES | outcome | AC50
CSC(C)(C)C=NO | inactive | 
CCC(C)(C)c1ccc(O)cc1 | inactive | 
CC(C)(C)OOC(C)(C)C | inactive | 
CC(C)Nc1ccc(Nc2ccccc2)cc1 |  | 2.71 µM (active)

These compounds were tested against human Neurokinin, NK2 Receptor, TACR2 (gene 6865) (UniProt P21452) (assay: NVS_GPCR_hNK2: NovaScreen (NVS) G Protein-Coupled Receptor Assay for human Neurokinin, NK2 Receptor (AID 2283278);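 note: actives reduce bound radioligand signal relative to DMSO baseline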).
Method in brief: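 Filter-based scintillation counting measured radioligand bound to receptor extracted from CHO cells, 4 hours after compound addition. Chemicals screened first at 25 uM in duplicate, with actives retested in concentration series relative to DMSO.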

Chain of human Neurokinin, NK2 Receptor, TACR2 (gene 6865) (P21452 whole entry, looked up): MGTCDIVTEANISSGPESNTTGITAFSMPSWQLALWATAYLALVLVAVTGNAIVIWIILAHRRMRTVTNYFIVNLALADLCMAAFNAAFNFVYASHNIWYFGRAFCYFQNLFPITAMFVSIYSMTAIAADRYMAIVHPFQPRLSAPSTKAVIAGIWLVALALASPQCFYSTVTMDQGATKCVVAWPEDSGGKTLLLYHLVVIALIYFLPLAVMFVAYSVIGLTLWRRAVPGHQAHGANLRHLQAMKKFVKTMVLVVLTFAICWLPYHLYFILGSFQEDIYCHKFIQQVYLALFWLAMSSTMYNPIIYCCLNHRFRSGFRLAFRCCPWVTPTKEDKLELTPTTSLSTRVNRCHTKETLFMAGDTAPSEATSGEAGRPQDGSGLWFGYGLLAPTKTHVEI

SMILES | outcome | AC50
Cn1[nH]nnc1=S | inactive | 
CSC(C)(C)C=NO | inactive | 
CCOP(=S)(OCC)SCn1nnc2ccccc2c1=O | inactive | 
CCCCCCCc1ccc(O)cc1 | inactive | 
CC(C)(C)c1ccccc1OP(=O)(Oc1ccccc1)Oc1ccccc1 |  | 17.2 µM (active)
CC(C)Nc1ccc(Nc2ccccc2)cc1 |  | 20 µM (active)
CCOP(=S)(OCC)SCSc1ccc(Cl)cc1 | inactive | 
Cc1cc(C)c(C(=O)P(=O)(c2ccccc2)c2ccccc2)c(C)c1 |  | 0.367 µM (active)
O=S1(=O)OCC2C(CO1)C1(Cl)C(Cl)=C(Cl)C2(Cl)C1(Cl)Cl (stereo unspecified) | inactive | 
